These results are taken from PubChem BioAssay.

The nature of test [1]: growth inhibition of DIPG glioma cells, dose response, cell-based, SU-DIPG-XIII, MIPE4.0, CellTiter-Glo, qHTS (AID 1347061; cut-off not given, nearly all actives have AC50 up to about 37 µM;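 also: cells exposed to compound for 48 hours before readout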). The following applies: SU-DIPG-XIII viability, CellTiter-Glo ATP luminescence. A general note: ATP-based viability assays read luminescence as a measure of living cells.
Test [2] in a line: growth inhibition of DIPG glioma cells, dose response, cell-based, JHH-DIPG-1, MIPE4.0, CellTiter-Glo, qHTS (AID 1347062; cut-off not given, nearly all actives have AC50 up to about 27 µM;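 as to AC50: cells exposed to compound for two days before readout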). The following applies: JHH-DIPG-1 viability, CellTiter-Glo ATP luminescence.
The nature of test [3]: growth inhibition of DIPG glioma cells, dose response, cell-based, SU-DIPG-IV, MIPE4.0, CellTiter-Glo, qHTS (AID 1347063; cut-off not given, nearly all actives have AC50 up to about 30 µM;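 also: compound exposure lasted 48 hours before the viability readout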). The following applies: SU-DIPG-IV viability, CellTiter-Glo ATP luminescence.
The nature of test [4]: SU-DIPG-VI glioma cell viability, MIPE4.0 library, CellTiter-Glo luminescence, qHTS (AID 1347066; cut-off not given, nearly all actives have AC50 up to about 30 µM;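 also: cells exposed to compound for 48 hours before readout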). Conditions: CellTiter-Glo ATP luminescence.
The nature of test [5]: viability loss in pontine glioma line – cell-based, SU-DIPG-XXV, MIPE5.0, CellTiter-Glo, qHTS, dose response (AID 1347065; cut-off not given, nearly all actives have AC50 up to about 26 µM;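 also: cells exposed to compound for 48 hours before ATP readout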). Conditions: CellTiter-Glo ATP luminescence.
A short description of test [6]: JHH-DIPG-1 glioma cell viability, MIPE5.0 library, CellTiter-Glo luminescence, qHTS (AID 1347067; cut-off not given, nearly all actives have AC50 up to about 26 µM;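 also: cells exposed to compound for 48 hours before readout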). The following applies: JHH-DIPG-1 glioma viability, CellTiter-Glo ATP luminescence.
A short description of test [7]: SU-DIPG-XXV glioma cell viability, MIPE5.0 library, qHTS (AID 1347068; cut-off not given, nearly all actives have IC50 up to about 30 µM). (In qHTS, concentration-response curves come from the screen itself.)
Test [8] in a line: sensitizers of A549 cells to miR-34 induction, primary screen, imaging, A549 dox-inducible miR-34, nuclei and caspase counts (AID 1347080;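 active = compounds whose cell count with miR-34 switched on is under 0.7 times the count with it off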). The following applies: A549 miR-34 inducible, Hoechst nuclei count, 48 h.
Test [9] can be described thus: survival rescue of mitochondrial mutant cells in low glucose, primary screen, MELAS cybrids, Rieske KO mouse fibroblasts, CellTiter-Glo (AID 1508586;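 active = mean z-score across replicates of 1.96 or higher in either the MELAS or the Rieske mutant cell line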;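 also: z relative to plate mean and SD of compound and empty wells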).
The nature of test [10]: ovarian cancer cell viability with rucaparib, profiling panel, oncology-focused library, rucaparib conditional (AID 1508598). The following applies: patient-derived ovarian cancer cells, CellTiter-Glo viability, 144 h, stronger effect = lower value.

Structures are written as SMILES. Inconclusive results are not listed. The source made the active and inactive calls.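 The calls were made as follows, unless noted: active = normalized viability below 100% at a tested concentration; inactive = the rest.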

With `N#CC(=C(O)c1ccc(Cl)cc1Cl)c1nc2cc(Cl)ccc2c(=O)[nH]1`, the call in test [1], in test [2], in test [3] and in test [4] was inactive.

`Cc1cnn(C)c1C(=O)Nc1cc(Nc2ccc3c(/C=C/c4ccccn4)n[nH]c3c2)ccc1F`: the AC50 – broadly, the midpoint of the concentration-response curve, whichever way the signal moves – in test [1] was 13.2 µM (active); in test [2] it was 18.7 µM (active); in test [3], 14.8 µM (active); in [4], 18.7 µM (active).

Consider `N[C@H]1CN(c2c(F)cc3c(=O)c(C(=O)O)cn(C4C[C@H]4F)c3c2Cl)CC12CC2` (some centres undefined), for which the outcome in test [1], in [2], in test [3] and in [4] was inactive.

For `CCCCCNC(=O)N1CCC(CN(Cc2ccc(Cl)cc2)Cc2ccc([N+](=O)[O-])s2)C1` (centres undefined), the result in test [1] and in [2] was inactive. Further, the AC50 in test [3] was 23.5 µM (active); in [5], 29.5 µM (active); in [6] it was 23.5 µM (active).

As to `c1nc2nc(Nc3ccc(N4CCOCC4)cc3)nc(NC3CCCCC3)c2[nH]1`, the AC50 in test [1] was 9.35 µM (active); in test [2] it was 16.6 µM (active); in test [3], 14.8 µM (active); in [5], 2.09 µM (active); in test [4] it was 8.33 µM (active); in test [6], 5.9 µM (active). For the same compound, the compound was called inactive in test [7].

In the case of `CC1COC2(CCN(c3nc(=O)c4cc(C(F)(F)F)cc([N+](=O)[O-])c4s3)CC2)O1` (centres undefined), the compound was called inactive in [1], in [2], in test [3], in test [5], in [4] and in test [6]. The call in test [7] was inactive. The fold change in [8] (stronger effect = lower value, cell number ratio, induced over uninduced) was 0.872 (inactive); in test [8] (measured here: relative caspase fold change +Dox/-Dox), 0.894. In addition, the cell count was 6990 in test [8] (measured here: total cells with miR-34 induction, stronger effect = lower value) and 8010 in [8] (measured here: total cells without miR-34 induction). The z-score is -0.641 (inactive) in test [9] (MELAS cybrid survival, CellTiter-Glo 48 h, stronger effect = higher value) and -0.174 in test [9] (Rieske KO mouse fibroblast survival, CellTiter-Glo 72 h). Besides, the viability (in general, a read-out of living cells in per cent, often relative to untreated cells) in test [10] (at 0.000305 µM, OCI-C5x cells, with rucaparib 10 µM, 100% = cells with rucaparib alone) was 115% (inactive); in test [10] (at 0.000305 µM, OCI-C5x cells, without rucaparib), 107% (inactive); in [10] (at 0.000305 µM, OCI-P5x cells, with rucaparib 20 µM, 100% = cells with rucaparib alone), 99.5% (active); in test [10] (at 0.000305 µM, OCI-P5x cells, without rucaparib) it was 95.5% (active); in test [10] (at 0.00122 µM, OCI-C5x cells, with rucaparib 10 µM, 100% = cells with rucaparib alone), 134% (inactive); in test [10] (at 0.00122 µM, OCI-C5x cells, without rucaparib), 116% (inactive). In addition, the viability in test [10] (at 0.00122 µM, OCI-P5x cells, with rucaparib 20 µM, 100% = cells with rucaparib alone) was 105% (inactive); in test [10] (at 0.00122 µM, OCI-P5x cells, without rucaparib) it was 94.9% (active); in test [10] (at 0.00488 µM, OCI-C5x cells, with rucaparib 10 µM, 100% = cells with rucaparib alone), 129% (inactive); in test [10] (at 0.00488 µM, OCI-C5x cells, without rucaparib), 119% (inactive); in [10] (at 0.00488 µM, OCI-P5x cells, with rucaparib 20 µM, 100% = cells with rucaparib alone) it was 102% (inactive); in [10] (at 0.00488 µM, OCI-P5x cells, without rucaparib), 104% (inactive). Moreover, the viability is 126% (inactive) in test [10] (at 0.0195 µM, OCI-C5x cells, with rucaparib 10 µM, 100% = cells with rucaparib alone); 112% (inactive) in test [10] (at 0.0195 µM, OCI-C5x cells, without rucaparib); 105% (inactive) in [10] (at 0.0195 µM, OCI-P5x cells, with rucaparib 20 µM, 100% = cells with rucaparib alone); 106% (inactive) in test [10] (at 0.0195 µM, OCI-P5x cells, without rucaparib); 118% (inactive) in [10] (at 0.0781 µM, OCI-C5x cells, with rucaparib 10 µM, 100% = cells with rucaparib alone); 116% (inactive) in test [10] (at 0.0781 µM, OCI-C5x cells, without rucaparib). The viability in [10] (at 0.0781 µM, OCI-P5x cells, with rucaparib 20 µM, 100% = cells with rucaparib alone) was 107% (inactive); in test [10] (at 0.0781 µM, OCI-P5x cells, without rucaparib) it was 103% (inactive); in test [10] (at 0.313 µM, OCI-C5x cells, with rucaparib 10 µM, 100% = cells with rucaparib alone), 121% (inactive); in test [10] (at 0.313 µM, OCI-C5x cells, without rucaparib), 118% (inactive); in test [10] (at 0.313 µM, OCI-P5x cells, with rucaparib 20 µM, 100% = cells with rucaparib alone) it was 111% (inactive); in test [10] (at 0.313 µM, OCI-P5x cells, without rucaparib) it was 108% (inactive). Also, the viability is 115% (inactive) in test [10] (at 1.25 µM, OCI-C5x cells, with rucaparib 10 µM, 100% = cells with rucaparib alone); 130% (inactive) in test [10] (at 1.25 µM, OCI-C5x cells, without rucaparib); 102% (inactive) in test [10] (at 1.25 µM, OCI-P5x cells, with rucaparib 20 µM, 100% = cells with rucaparib alone); 108% (inactive) in test [10] (at 1.25 µM, OCI-P5x cells, without rucaparib); 122% (inactive) in test [10] (at 5 µM, OCI-C5x cells, with rucaparib 10 µM, 100% = cells with rucaparib alone); 121% (inactive) in [10] (at 5 µM, OCI-C5x cells, without rucaparib). The viability is 108% (inactive) in test [10] (at 5 µM, OCI-P5x cells, with rucaparib 20 µM, 100% = cells with rucaparib alone) and 105% (inactive) in test [10] (at 5 µM, OCI-P5x cells, without rucaparib).
